Structures are written as SMILES. Results filed as inconclusive are left out. Active and inactive are the calls of the source. Unless noted, calls come from the whole dose curve.

A short description of assay [1]: Nuclear factor erythroid 2-related factor 2/antioxidant responsive element (Nrf2/ARE) small molecule agonists: luciferase reporter gene qHTS assay in human keratinocytes (AID 1919969; note: nearly all actives have a fitted effect of over 35% in size). (In general: Reporter assays use an easily measured gene product as a stand-in for the process of interest.)
In assay [2] the target is Gonadotropin-releasing hormone receptor (Homo sapiens) (UniProt P30968). In words: Human gonadotropin-releasing hormone receptor (GnRHR) small molecule agonists, calcium flux assay in GnRHR-HEK293 cells (AID 1920063). Note: nearly all actives have a fitted effect of over 35% in size. Put shortly: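 GnRHR-HEK293, 1500 cells/well, 18 h 37 C/5% CO2; Ca dye 1 h 37 C; cpd pinned (DMSO), agonist mode; kinetic FL 480/540, 3 min, 1 s reads; 15 conc, n=3.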
(A change in cytosolic calcium serves as a functional read-out for many receptors and channels.)

The nature of assay [3]: G protein-coupled receptor (GPCR) small molecule agonists, calcium flux assay: HEK293 wild type cell line counter screen (AID 1920065). In short, it runs like this: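 Kinetic fluorescence at Ex/Em 480/540, recorded every second over 3 min, served as the read-out after compound addition. Each compound was tested at 15 concentrations in triplicate on cells pre-loaded with calcium dye for 1 h.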

Assay [4] can be described thus: p53 small molecule agonists, cell-based qHTS assay with rat liver microsomes: qHTS cell viability counter screen (AID 1963580). Note: nearly all actives have a fitted effect of over 45% in size. Note: potency is the fitted concentration of half-maximal effect. In short, it runs like this: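 In HCT-116 cells carrying a p53 response element-bla reporter, compounds were metabolically activated in situ by rat liver microsomes with NADPH over 16 h. Cell ATP content then served as the cytotoxicity measure.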
In general terms: Quantitative high-throughput screening tests each substance at several concentrations.

Assay [5] can be described thus: p53 small molecule agonists, cell-based qHTS assay: qHTS cell viability counter screen (AID 1963581). Note: nearly all actives have a fitted effect of over 45% in size. Put shortly:
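HCT-116 p53RE-bla cells, 4,000/well, plated 5 h before compound pin transfer; 16 h at 37 C; bla substrate 2 h RT; then CellTiter-Glo, 30 min RT, luminescence.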

Assay [6] can be described thus: cAMP Responsive Elements (CRE) small molecule agonists, cell-based qHTS assay (AID 1963590). Put shortly: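 HEK 293T CRE-bla, 2,000 cells/well, 18 h preincubation 37 C/5% CO2; cpds (DMSO) pinned, 3 h; LiveBLAzer B/G FRET substrate, 2 h RT.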
Assay [7] can be described thus: cAMP Responsive Elements (CRE) small molecule antagonists, cell-based qHTS assay (AID 1963591; active = well fitted inhibition curve with a large enough effect in the signal ratio in the repeat runs, not every such curve was filed as active; the % refers to the signal ratio; note: potency is the fitted concentration of half-maximal effect). Put shortly: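 Beta-lactamase reporter read by FRET substrate (LiveBLAzer B/G) after 2 h at room temperature. CRE-bla HEK293T cells had received compound plus 0.25 uM (final) NKH477 for 3 h at 37 °C.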
Assay [8] has as its target D(2) dopamine receptor (Homo sapiens) (UniProt P14416). The assay is described as follows: Dopamine D2 receptor (DRD2) small molecule agonists, cell-based qHTS assay (AID 1963594). Note: nearly all actives have a fitted effect of over 35% in size. Put shortly: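 HEK293 cells stably expressing DRD2 were cultured 24 h at 37 C, then given Ro20-1724 (0.1 mM final) and compounds for 10 min at room temperature. NKH477 (200nM) was then added for 30 min. cAMP was read by HTRF.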

Assay [9] has the same target. The assay is described as follows: Dopamine D2 receptor (DRD2) small molecule antagonists, cell-based qHTS assay (AID 1963595; active = well fitted inhibition curve with a large enough effect in the signal ratio in the repeat runs, with a control signal flat; the % refers to the signal ratio; note: potency is the fitted concentration of half-maximal effect). Put shortly: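 Antagonist mode in DRD2-HEK293 cells: after compound addition with 0.1 mM Ro20-1724, cells received quinpirole (12 nM) and NKH477 (200 nM) for 30 min at room temperature; HTRF cAMP read after 1 h detection.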
Assay [10] has as its target KiSS-1 receptor (Homo sapiens) (UniProt Q969F8). The assay is described as follows: Human kisspeptin (KISS1R) small molecule agonists, calcium flux assay in KISS1R-HEK293 cells (AID 1920064; active = well fitted activation curve with a large enough effect in the repeat runs). In short, it runs like this:
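Stable human KISS1R HEK293 line; 18 h plating, 37 C/5% CO2; calcium dye 1 h 37 C; compound pin transfer; kinetic fluorescence Ex/Em 480/540, 3 min.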

A short description of assay [11]: p53 small molecule agonists, cell-based qHTS assay with human liver microsomes (AID 1963577). In short, it runs like this: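 p53RE-bla reporter cells were pre-incubated 5 h at 37 C, then treated with compounds plus human liver microsomes (0.5 mg/mL final) and NADPH (0.5 mg/mL final) for 16 h at 37 C. Beta-lactamase activity was read by LiveBLAzer fluorescence after 2 h at room temperature.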

A short description of assay [12]: p53 small molecule agonists, cell-based qHTS assay with rat liver microsomes (AID 1963578). Put shortly: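 p53RE-bla cells were exposed to compounds together with rat liver microsomes (0.5 mg/mL final) and NADPH (0.5 mg/mL final) for 16 h at 37 C, then read by LiveBLAzer beta-lactamase fluorescence after 2 h at room temperature.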
The nature of assay [13]: p53 small molecule agonists, cell-based qHTS assay with human liver microsomes: qHTS cell viability counter screen (AID 1963579). Note: nearly all actives have a fitted effect of over 45% in size. Put shortly:
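p53RE-bla cells (4,000/well) were pre-incubated 5 h at 37 C, then given compounds in DMSO plus human liver microsomes (0.5 mg/mL final) and NADPH (0.5 mg/mL final) for 16 h at 37 C. Viability was read by CellTiter-Glo luminescence.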

Assay [14] deals with Beta-2 adrenergic receptor (Homo sapiens) (UniProt P07550). The assay is described as follows: Adrenergic beta2 receptor (ADRB2) small molecule antagonists, cell-based qHTS assay (AID 1963592). Note: series mostly up to about 92 µM; nearly all actives have a fitted effect of over 50% in size. In short, it runs like this:
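Cells (CHO, stable ADRB2 overexpression) incubated 18-20hr at 37C; compounds added from DMSO; agonist mix (1nM isoproterenol, 100uM IBMX, 25uM Ro-20-1724) added; 0.5hr RT; d2-cAMP and anti-cAMP-cryptate added; 1hr RT; 665/615 nm read.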

The target is the same in assay [15]. The assay is described as follows: Adrenergic beta2 receptor (ADRB2) small molecule agonists, cell-based qHTS assay (AID 1963593).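 Note: CHO cells stably overexpressing human ADRB2.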 Put shortly:
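CHO cells stably over-expressing ADRB2 were plated overnight at 37C, then dosed with compounds plus a stimulation mix containing 100uM IBMX and 25uM Ro-20-1724 for 0.5hr at room temperature. cAMP was measured by HTRF competition, 1hr.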

Assay [16] in a line: p53 small molecule agonists, cell-based qHTS assay (AID 1963582; active = well fitted activation curve with a large enough effect in the signal ratio in the repeat runs, not every such curve was filed as active; the % refers to the signal ratio). Put shortly: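 Reporter line: p53RE-bla. Pre-incubation 5 h, 37 C, 5% CO2; compound (DMSO, pin tool) 16 h, 37 C; B/G FRET substrate 2 h RT; fluorescence intensity read.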
The target in assay [17] is 5-hydroxytryptamine receptor 2A (Homo sapiens) (UniProt P28223). In words: 5-hydroxytryptamine receptor 2A (HTR2A) small molecule antagonists, cell-based qHTS assay (AID 1963586). Note: nearly all actives have a fitted effect of over 45% in size. In short, it runs like this: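 Antagonist-mode intracellular calcium assay: DOI (4 nM) added after 5 min compound pre-incubation at room temperature to dye-loaded HTR2A-CHO cells. Fluorescence followed for 3 min, sampled every second.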

Assay [18] has the same target. The assay is described as follows: 5-hydroxytryptamine receptor 2A (HTR2A) small molecule agonists, cell-based qHTS assay (AID 1963587). Note: nearly all actives have a fitted effect of over 30% in size. Put shortly: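 HTR2A-CHO cells, plated 18 h at 37 C/5% CO2, dye-loaded 1 h at 37 C; compounds in DMSO added by pin tool (agonist mode). Intracellular calcium flux read as kinetic fluorescence on FDSS over 2 min at 1 s intervals.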

Assay [19] addresses Muscarinic acetylcholine receptor M1 (Homo sapiens) (UniProt P11229). The assay is described as follows: Cholinergic receptor muscarinic 1 (CHRM1) small molecule antagonists, cell-based qHTS assay (AID 1963588). Note: nearly all actives have a fitted effect of over 40% in size. Note: potency is the fitted concentration of half-maximal effect. Put shortly:
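CHRM1-CHO calcium-flux assay, antagonist mode. Cells were seeded 18 h, dye-loaded 1 h at 37 C and given compound for 5 min at RT, then acetylcholine was added at 50nM. FDSS fluorescence was read 3 min; 15 concentrations, three runs.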

The target is the same in assay [20]. The assay is described as follows: Cholinergic receptor muscarinic 1 (CHRM1) small molecule agonists, cell-based qHTS assay (AID 1963589). Note: nearly all actives have a fitted effect of over 35% in size. In short, it runs like this:
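Human M1 in stable CHO line; 18 h plating, 1 h dye load 37 C; cpd added (agonist mode); Ca2+ fluorescence kinetic read, 1 s intervals; 15 conc, 3 runs.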

Sequence of 5-hydroxytryptamine receptor 2A (Homo sapiens) (P28223 whole entry, looked up): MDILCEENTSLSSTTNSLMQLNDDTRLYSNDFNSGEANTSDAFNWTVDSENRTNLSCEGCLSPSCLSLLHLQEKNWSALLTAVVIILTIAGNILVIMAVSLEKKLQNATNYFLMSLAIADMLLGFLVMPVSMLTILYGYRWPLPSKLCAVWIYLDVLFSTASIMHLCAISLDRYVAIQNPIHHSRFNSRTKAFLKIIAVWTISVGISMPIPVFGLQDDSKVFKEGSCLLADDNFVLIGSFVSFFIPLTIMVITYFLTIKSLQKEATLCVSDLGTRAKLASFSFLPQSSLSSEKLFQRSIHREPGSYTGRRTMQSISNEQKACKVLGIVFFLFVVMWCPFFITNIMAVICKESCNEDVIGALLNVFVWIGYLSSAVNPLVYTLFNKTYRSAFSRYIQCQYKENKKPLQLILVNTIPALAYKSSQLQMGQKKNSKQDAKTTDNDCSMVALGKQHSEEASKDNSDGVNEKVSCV
Sequence of Beta-2 adrenergic receptor (Homo sapiens) (P07550 whole entry, looked up): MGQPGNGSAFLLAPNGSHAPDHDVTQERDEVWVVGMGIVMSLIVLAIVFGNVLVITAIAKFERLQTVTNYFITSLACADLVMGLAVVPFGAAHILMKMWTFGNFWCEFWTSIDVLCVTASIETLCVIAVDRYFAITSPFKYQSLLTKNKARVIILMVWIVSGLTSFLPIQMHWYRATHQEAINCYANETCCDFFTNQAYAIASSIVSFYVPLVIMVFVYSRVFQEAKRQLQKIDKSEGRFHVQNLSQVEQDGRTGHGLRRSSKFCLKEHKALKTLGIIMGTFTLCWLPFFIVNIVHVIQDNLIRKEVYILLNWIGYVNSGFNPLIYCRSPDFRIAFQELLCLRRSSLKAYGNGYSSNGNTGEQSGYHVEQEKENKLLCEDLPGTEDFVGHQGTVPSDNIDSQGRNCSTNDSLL
Sequence of D(2) dopamine receptor (Homo sapiens) (P14416 whole entry, looked up): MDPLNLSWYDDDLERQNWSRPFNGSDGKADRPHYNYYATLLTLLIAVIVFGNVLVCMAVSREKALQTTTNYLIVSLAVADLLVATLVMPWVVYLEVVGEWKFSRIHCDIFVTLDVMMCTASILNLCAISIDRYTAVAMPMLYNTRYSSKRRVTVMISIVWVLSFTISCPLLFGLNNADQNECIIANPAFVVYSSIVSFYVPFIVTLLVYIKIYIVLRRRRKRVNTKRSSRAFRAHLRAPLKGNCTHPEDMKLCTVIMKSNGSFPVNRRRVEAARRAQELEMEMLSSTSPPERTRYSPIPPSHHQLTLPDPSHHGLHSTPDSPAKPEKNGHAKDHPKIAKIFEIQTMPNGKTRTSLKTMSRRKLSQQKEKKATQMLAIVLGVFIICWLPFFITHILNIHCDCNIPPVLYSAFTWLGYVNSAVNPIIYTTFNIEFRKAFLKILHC
Sequence of KiSS-1 receptor (Homo sapiens) (Q969F8 whole entry, looked up): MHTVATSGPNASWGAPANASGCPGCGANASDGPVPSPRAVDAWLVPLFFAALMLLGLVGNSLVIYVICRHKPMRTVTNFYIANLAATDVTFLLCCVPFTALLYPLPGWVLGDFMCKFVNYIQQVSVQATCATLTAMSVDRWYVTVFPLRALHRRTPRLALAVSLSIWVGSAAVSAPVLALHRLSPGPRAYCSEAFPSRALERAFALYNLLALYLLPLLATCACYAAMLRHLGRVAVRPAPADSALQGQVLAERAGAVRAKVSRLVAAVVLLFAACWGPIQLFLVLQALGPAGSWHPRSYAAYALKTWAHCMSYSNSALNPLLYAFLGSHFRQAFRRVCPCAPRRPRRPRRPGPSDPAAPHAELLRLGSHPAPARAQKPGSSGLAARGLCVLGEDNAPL
Sequence of Gonadotropin-releasing hormone receptor (Homo sapiens) (P30968 whole entry, looked up): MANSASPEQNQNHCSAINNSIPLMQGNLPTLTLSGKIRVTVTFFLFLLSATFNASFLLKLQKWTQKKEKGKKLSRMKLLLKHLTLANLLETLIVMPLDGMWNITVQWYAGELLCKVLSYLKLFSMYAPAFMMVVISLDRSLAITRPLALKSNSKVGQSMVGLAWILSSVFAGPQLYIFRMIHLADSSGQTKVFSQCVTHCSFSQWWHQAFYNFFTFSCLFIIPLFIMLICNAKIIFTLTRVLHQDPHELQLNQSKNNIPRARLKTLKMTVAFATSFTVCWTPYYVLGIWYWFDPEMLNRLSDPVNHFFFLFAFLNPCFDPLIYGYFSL
Sequence of Muscarinic acetylcholine receptor M1 (Homo sapiens) (P11229 whole entry, looked up): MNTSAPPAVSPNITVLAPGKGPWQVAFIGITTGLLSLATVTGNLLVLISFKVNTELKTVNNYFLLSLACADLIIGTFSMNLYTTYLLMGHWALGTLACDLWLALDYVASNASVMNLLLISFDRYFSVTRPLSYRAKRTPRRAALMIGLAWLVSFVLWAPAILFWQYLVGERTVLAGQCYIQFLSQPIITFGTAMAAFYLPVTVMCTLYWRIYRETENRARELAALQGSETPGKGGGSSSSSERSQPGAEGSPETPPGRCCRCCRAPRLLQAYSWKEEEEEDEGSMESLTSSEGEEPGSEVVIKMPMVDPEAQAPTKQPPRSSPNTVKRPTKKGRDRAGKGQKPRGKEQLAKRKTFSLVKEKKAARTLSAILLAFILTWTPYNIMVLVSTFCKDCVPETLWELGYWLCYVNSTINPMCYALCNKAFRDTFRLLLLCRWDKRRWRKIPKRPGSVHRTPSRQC

With `O=C1CN=C(c2ccccc2)c2cc([N+](=O)[O-])ccc2N1`, the Potency result in assay [1], in assay [2], in assay [3], in [4], in assay [5] and in [6] was “inactive” in each case. For the same molecule, the Potency result in [7], in assay [8] and in [9] was “inactive” each time.

With `CCCOCC(=Nc1ccc(Cl)cc1C(F)(F)F)n1ccnc1`, the Potency result in assay [2], in [10], in [3], in assay [11], in assay [12] and in assay [13] was “inactive” each time. Also, the Potency result in assay [14] and in [15] was “inactive” in each case.

For `COc1cc(OC)c(OC)cc1C=O`, the Potency result in assay [1], in assay [10], in assay [3], in [13], in [16] and in assay [17] was “inactive” in each case. Also, the Potency result in assay [18], in assay [19], in [20] and in assay [6] was “inactive” in each case.

Regarding `Nc1ccccc1C(=O)Oc1ccc2ccccc2c1`, the Potency result in [2], in [10], in assay [3], in assay [11], in assay [12] and in assay [13] was “inactive” in each case. The Potency result in [4], in [16], in [17], in assay [18], in assay [19] and in assay [20] was “inactive” throughout. For the same molecule, the Potency result in assay [14] and in assay [9] was “inactive” each time.

For `C=COC(C)=O`, the Potency entry in [1], in assay [3], in assay [13], in [4], in assay [5] and in [17] was “inactive” each time. Further, the Potency result in [18], in [19], in assay [20], in assay [7], in assay [14] and in assay [8] was “inactive” each time. In addition, the Potency entry in assay [9] was “inactive”.

Take `CCC(C)c1cccc(C(C)CC)c1O` (stereo unspecified): the Potency result in assay [2], in assay [10], in assay [3], in assay [11], in assay [12] and in [13] was “inactive” in each case. Further, the Potency result in [5], in assay [16], in [20], in assay [14], in [8] and in assay [9] was “inactive” in each case.

Take `CCCCCCCCCC[N+](C)(C)CCCCCCCCCC`: the Potency result in [1], in [10], in assay [3], in assay [11], in assay [12] and in assay [17] was “inactive” each time. In addition, the Potency result in assay [20] and in assay [8] was “inactive” throughout. In addition, the Potency is 45.8 µM (active) in assay [4], 10.6 µM (active) in assay [19], 43.3 µM (active) in assay [7] and 27.3 µM (active) in [9].

With `CCOP(=S)(Oc1ccc([N+](=O)[O-])cc1)c1ccccc1` (stereo unspecified), the Potency result in assay [1], in assay [10], in assay [3], in [13], in assay [4] and in [5] was “inactive” throughout. Besides, the Potency result in assay [17], in assay [18], in assay [6], in [7], in assay [14] and in [15] was “inactive” in each case. The Potency entry in [9] was “inactive”.

These data come from PubChem BioAssay (Tox21).
